Screening results: PubChem BioAssay, several laboratories
Shown are actives, neighbours in structure and some others; about 0.52% of the full set was active somewhere.
mHtt clearance: compounds clearing mutant huntingtin protein | HeLa Exon1htt(103Q)mCFP, aggregate imaging; zero = plate's median compound well | inhibition, % at 1.5 µM | hit rate 0.42% among 47,000 | AID 853;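 active = inhibition of aggregate fluorescence above about 70%, also judged a hit by eye on the cell image, limit read from the data, passing the limit was not always enough; inconclusive = no rule stated for this call; inactive = not judged a hit on image review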;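 note: cells exposed to compound for three days before fixation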
CatB mixtures: inhibitors of human cathepsin B in compound mixtures; P07858; Purified cathepsin B, AMC dipeptide fluorescence; inhibition, %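 (ten-compound pools at 5 µM per compound and 50 µM total)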; hit rate 0.06% among 62,000; AID 488; in the data active = inhibition above about 22%, passing the limit was not always enough; inconclusive = no clear call, values can overlap the other calls;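 note: 0% = enzyme without compound and 100% = no enzyme blank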
CatL inh: inhibitors of human cathepsin L | inhibition, %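 (tested at 10 µM)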 | purified cathepsin L, fluorogenic substrate, fluorescence | P07711 | hit rate 0.17% among 58,000; in the data active = inhibition above about 45%;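 note: 0% = enzyme with no compound and 100% = no enzyme blank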
Target sequence (P07711 114-288 limits assumed): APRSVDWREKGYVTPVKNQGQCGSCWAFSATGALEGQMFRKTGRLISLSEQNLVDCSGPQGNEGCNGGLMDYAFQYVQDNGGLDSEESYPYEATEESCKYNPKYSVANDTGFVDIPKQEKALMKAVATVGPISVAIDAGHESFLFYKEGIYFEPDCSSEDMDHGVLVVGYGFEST
Target sequence (P07711 292-333 limits assumed): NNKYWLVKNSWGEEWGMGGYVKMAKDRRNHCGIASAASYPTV
CatB inh: human cathepsin B inhibition; hit rate 0.1% among 63,000; purified cathepsin B, fluorogenic substrate, fluorescence; inhibition, %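 (tested at 10 µM)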; AID 453; P07858; in the data active = inhibition above about 21%;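 note: 0% = enzyme with no compound and 100% = no enzyme blank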
CatS block: human cathepsin S inhibition; P25774; recombinant cathepsin S, AMC dipeptide fluorescence, pooled mixtures; inhibition, %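 (tested at 5 µM per compound within 10-compound mixtures)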; hit rate 0.06% among 62,000; in the data active = inhibition above about 32%, passing the limit was not always enough; inconclusive = no clear call, values can overlap the other calls;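 note: 0% = enzyme without compound and 100% = blank without enzyme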
Target sequence (P25774 115-331 limits assumed): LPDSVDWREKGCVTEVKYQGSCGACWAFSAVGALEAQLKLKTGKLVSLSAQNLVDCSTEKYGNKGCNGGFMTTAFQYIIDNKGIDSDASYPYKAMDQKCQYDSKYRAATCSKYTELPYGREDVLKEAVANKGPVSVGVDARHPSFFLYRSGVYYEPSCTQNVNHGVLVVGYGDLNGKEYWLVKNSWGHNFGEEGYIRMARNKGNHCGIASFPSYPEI
* marks the source's active call; other numbers are inactive results; ? = inconclusive; . = no result given.

SMILES | mHtt clearance | CatB mixtures | CatL inh | CatB inh | CatS block
COCCNC(=O)C(OC(=O)c1cccs1)c1ccccc1 (stereo unspecified) | 24 | 5 | 11 | 3 | 12
O=C1c2ccccc2C(O)(Cc2ccccc2)N1CCCN1CCOCC1 (stereo unspecified) | . | 6 | 13 | 1 | -1
CC(C)C(c1nnnn1C1CCCC1)N1CCCc2ccccc21 (stereo unspecified) | 56 | 5 | 14 | 10 | 32*
CCOC(=O)CSc1nnc(Cc2ccccc2)n1Cc1ccco1 | 45 | -3 | 92* | 6 | -4
Cc1nn(Cc2n[nH]c(=S)n2Cc2ccccc2)c(C)c1Cl | 10 | . | . | . | .
CCC(C(=O)O)n1nnc(-c2ccc(-c3ccc(OC)cc3)cc2)n1 (stereo unspecified) | 10 | 0 | 66* | -3 | 4
CC(=O)Nc1nc2n(n1)C(c1ccc(F)cc1)C=C(c1ccccc1)N2 (stereo unspecified) | 41 | -2 | 49* | -2 | 6
CC(C)C(c1nnnn1C1CCCCC1)N1CCCc2ccccc21 (stereo unspecified) | 34 | . | . | . | .
CCCNC(=O)N1CCC(C(=O)c2cccc(F)c2)CC1 | -35 | . | . | . | .
Cc1ccc(CNC(=O)C(C)OC(=O)c2cccs2)cc1 (stereo unspecified) | -44 | . | . | . | .
COc1ccc(S(=O)(=O)n2nc(OC(=O)c3ccccc3)cc2N)cc1 | -15 | 29* | -1 | 39* | 14
O=S(=O)(/N=S1/CC=CCN1S(=O)(=O)c1ccccc1)c1ccccc1 (stereo unspecified) | 22 | ? | . | 35* | -19
CC12C(=O)N(c3nccs3)C(=O)C1C1C=CC2C1 (stereo unspecified) | . | -4 | 21 | 1 | -3
COC(=O)Cc1cc(=O)[nH]c(Nc2nc3ccccc3o2)n1 | 75* | 5 | -4 | 4 | 1
O=C(COc1ccccc1)NC(Cc1c[nH]c2ccccc12)C(=O)O (stereo unspecified) | 71* | -3 | 11 | 6 | -3
Cc1sc2nc(C(C)Nc3ccccc3N3CCOCC3)[nH]c(=O)c2c1C (stereo unspecified) | . | 0 | -12 | 3 | -8
CCOC(=O)Cc1csc(NS(=O)(=O)c2ccc3c4c(cccc24)C(=O)N3CC)n1 | . | -1 | 2 | 5 | 55*
O=C(Nc1ccccc1-c1ccccc1)C1CCCN(c2ncccn2)C1 (stereo unspecified) | . | -4 | 37 | 4 | 3
O=C(NCC1(c2ccccc2)CCCC1)C(=O)N1CCOCC1 | -1 | . | . | . | .
O=C1c2ccccc2C(O)(Cc2ccccc2)N1C1CCCCC1 (stereo unspecified) | . | 3 | 104* | 9 | -1
O=C(CCC(=O)c1ccc[nH]1)c1ccc(Cl)cc1 | 75* | -2 | -7 | 4 | -5
COc1ccc(S(=O)(=O)n2nc(OC(=O)c3ccc(C)cc3)cc2N)cc1 | . | 32* | -3 | 49* | -5
Cc1ccc(C(=O)NC(Cc2c[nH]c3ccccc23)C(=O)O)o1 (stereo unspecified) | . | 2 | 1 | -1 | 3
CCOC(=O)C(C(=O)OCC)N(C#N)c1nc(SC)nc(N(C)C)n1 | 16 | . | 78* | 27* | .
CN(C1=NC(=O)C(CC(=O)Nc2ccc(Br)cc2)S1)c1ccc(O)cc1 (stereo unspecified) | 8 | 4 | -1 | -2 | -3
SMILES | mHtt clearance | CatB mixtures | CatL inh | CatB inh | CatS block
COc1ccc(OC)c(NS(=O)(=O)Cc2ccccc2)c1 | . | 2 | 73* | 12 | 7
CCN(CC)c1ccc(/C=C(/C#N)c2nc3ccccc3[nH]2)c(OC(C)C)c1 | 46 | . | . | . | .
COc1ccccc1N1CCN(C(=O)CSc2nc(C)c(Cc3ccccc3)c(=O)[nH]2)CC1 | 80* | -2 | 21 | -1 | 1
OCCNc1nc(SCc2ccccc2)nc2sc3c(c12)CCC3 | -37 | . | . | . | .
CC(=O)C1=C(C)Nc2ncnn2C1c1ccc(Cl)cc1 (stereo unspecified) | 21 | 2 | 8 | 4 | 4
CCOC(=O)N1CCN(c2c(N3CCN(c4ccccn4)CC3)c(=O)c2=O)CC1 | . | 4 | 86* | 3 | 4
COc1ccc(-c2ccc(-c3nnn(CC(C)=O)n3)cc2)cc1 | 7 | -7 | 7 | 1 | 8
O=C(Oc1ccccc1Cl)c1ccc(-n2cncn2)nc1 | -78 | . | . | . | .
COc1ccc(CN(C(=O)c2cnccn2)C(C(=O)NC(C)(C)C)c2cc(OC)c(OC)c(OC)c2)cc1 (stereo unspecified) | 70* | . | . | . | .
CC(Cc1c[nH]c2ccccc12)NC(=O)C1CCCNC1=O (stereo unspecified) | 87* | -4 | -3 | -4 | -16
Cc1ccc(S(=O)(=O)n2nc(OC(=O)c3c(-c4ccccc4Cl)noc3C)cc2N)cc1 | -32 | 3 | -5 | 0 | 1
CC(=NCc1ccco1)c1c(C)[nH]n(-c2nc3ccccc3s2)c1=O | -59 | -6 | -1 | -2 | 46*
CC(c1nnc(SCC(=O)c2c(N)n(C)c(=O)n(C)c2=O)n1-c1ccc(Cl)cc1)N(C)C (stereo unspecified) | . | -4 | . | 2 | 1
COc1ccccc1N1CCN(C(=O)CSc2nc(-c3ccccc3)cc(=O)[nH]2)CC1 | . | 2 | 6 | 1 | 11
CCN(C(=O)COc1cc(=O)n(C)c2ccccc12)c1cccc(Cl)c1 | . | 0 | -1 | 57* | 1
COCCNC(=O)C(c1cccc(OC)c1)N(C(=O)Cn1nnc2ccccc21)c1cccnc1 (stereo unspecified) | -36 | -4 | 5 | 23* | 10
CCCCCCS(=O)Cc1ccccc1 (stereo unspecified) | . | 5 | 8 | 6 | 9
COc1cc(SC)ccc1C(=O)Nc1ccon1 | 73* | 7 | -1 | 9 | 17
CCOC(=O)N1CCN(c2c(N3CCc4ccccc43)c(=O)c2=O)CC1 | . | 1 | 17 | 10 | 3
Cc1cc(C)n(C(=O)c2ccc(NC(=O)CC(C)C)cc2)n1 | 90* | 2 | -4 | -2 | 0
O=C(NCCCN1CCCCCC1)c1ccc(CS(=O)(=O)Cc2ccccc2F)o1 | -28 | 6 | 60* | 6 | 2
COc1ccc(C2C(C(=O)NCc3ccccn3)c3cc(OC)c(OC)cc3C(=O)N2C)cc1 (stereo unspecified) | . | -3 | 59* | 5 | -10
CCOc1ccccc1NC(=O)C1CCN(c2ccc(S(=O)(=O)N3CCCC3)cc2)CC1 | 72* | 4 | 17 | 3 | 13
COc1ccc(CCNC(=O)CSc2nc(N)c(C#N)c(-c3cccs3)c2C#N)cc1OC | 72* | 1 | 10 | 4 | -6
OC12CCCCC1C(c1ccc3c(c1)OCO3)N(Cc1ccccc1F)CC2 (stereo unspecified) | 73* | -11 | 26 | 6 | -8
SMILES | mHtt clearance | CatB mixtures | CatL inh | CatB inh | CatS block
O=C(Cn1nnc(-c2ccccc2Cl)n1)N1CCN(S(=O)(=O)c2ccc(Cl)cc2)CC1 | 76* | 0 | -5 | -4 | -5
COc1ccc(OCC(=O)Nc2ccc(S(=O)(=O)N3CCOCC3)cc2)cc1 | 87* | -3 | . | 1 | 6
CCOc1ccc(N2C(=O)CN=C2Nc2ccccc2F)cc1 | 97* | . | . | . | .
COc1cccc(CNC(=O)C2CCC(CNS(=O)(=O)c3cccc4nsnc34)CC2)c1 (stereo unspecified) | -31 | . | . | . | .
CCCS(=O)(=O)N1CCN(Cc2ccc(OCc3ccccc3)c(OC)c2)CC1 | . | 4 | 0 | 6 | 27
Cn1c(=O)n(CCc2ccccc2)c(=O)c2c1nc1n2CCN1c1ccccc1 | . | 0 | -3 | -2 | -3
CCOC(=O)CSc1nc(C)cc(=O)[nH]1 | 71* | 0 | . | -3 | 2
